# Data taken from PubChem BioAssay.
# Inconclusive results are not listed. Calls of active or inactive are those of the source.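 Rule for the calls, unless noted: active = inhibition above the screen-wide mean plus 3 SD, about 51%; inactive = the rest.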
# Key:
# [1] = yeast TOR pathway RPL19A-GFP modulators, primary screen, cell-based, S. cerevisiae, multiplex flow cytometry (AID 1862; in the data active = percent of DMSO control GFP below about 86%;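 note: lower values mimic rapamycin by blocking the RPL19A rise seen in DMSO cells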); settings: S. cerevisiae RPL19A-GFP strain, flow cytometry fluorescence, 3 h; at 10 µM; stronger effect = lower value
# [2] = modulators of MEP2-GFP levels in yeast, primary screen, S. cerevisiae, multiplex flow cytometry (AID 1867;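 active = GFP response, as percent of the DMSO control, above the screen-wide mean plus 3 SD, about 139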;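 note: median GFP channel fluorescence of barcode-gated MEP2-GFP cells measured by flow cytometry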); settings: S. cerevisiae MEP2-GFP strain, 3 h, at 10 µM, stronger effect = higher value, 100% means same as DMSO wells
# [3] = modulators of CIT2-GFP expression in yeast, primary screen, S. cerevisiae, GFP fusion, multiplex flow cytometry (AID 1870;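 active = percent response above a set limit, the screen-wide mean plus 3 SD, cut at about 130% in these data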;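 note: barcoded CIT2-GFP strain pooled with four other GFP strains with rapamycin as positive control; median GFP fluorescence per well over plate mean of DMSO wells so 100% = DMSO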); settings: 3 h, at 10 µM, stronger effect = higher value
# [4] = modulators of LAP4-GFP expression in yeast, primary screen, S. cerevisiae, multiplex flow cytometry (AID 1873;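 active = GFP signal, as percent of the solvent control, above the screen mean plus 3 SD, about 149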); settings: 3 h, at 10 µM, stronger effect = higher value
# [5] = modulators of AGP1-GFP expression in yeast TOR pathway, primary screen, cell-based, multiplex flow cytometry, S. cerevisiae (AID 1887;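 active = GFP signal above the screen-wide mean plus 3 SD, that is over about 124.5% of the solvent control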;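 note: AGP1-GFP fusion strain of S. cerevisiae within a five-strain barcoded multiplex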); settings: 3 h, at 10 µM, stronger effect = higher value
# [6] = inhibitors of CD8+ T cell-vesicle binding, pilot screen, LFA-1/ICAM-1 modulator project, MLPCN validation set, flow cytometry (AID 2523;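 active = response below a set limit, under 55% cells CD8-positive and vesicle-bound, and CD8 cells' 90th-percentile brightness under 279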;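 for vesicle binding response: mean PE anti-B7-1 fluorescence of CD8+ cells relative to row control; 100% = QL9-loaded vesicles with DMSO vehicle in the same plate row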); settings: 2C mouse CD8+ T cells, at 7 µM, stronger effect = lower value; double positive events: measured here: CD8+/vesicle+ event percentage
# [7] = target: Integrin beta-1 (Homo sapiens) + Integrin alpha-4 (Homo sapiens) (UniProt P13612+P05556); assay: inhibition of HUTS-21 binding to VLA-4, pilot screen, VLA-4 allosteric modulator project, U937 cells, HUTS-21 mAb, flow cytometry, validation set (AID 2674;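 active = inhibition above 50%, about 3 SD of the validation set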;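 note: antibody binding induced by the VLA-4 ligand LDV present at three times its Kd; 0% = LDV ligand with antibody and no compound and 100% = antibody without LDV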); settings: HUTS-21 LIBS mAb binding, at 6.7 µM, stronger effect = higher value, binding induced by LDV ligand
# Integrin beta-1 (Homo sapiens) + Integrin alpha-4 (Homo sapiens), sequence (P05556 whole entry, looked up): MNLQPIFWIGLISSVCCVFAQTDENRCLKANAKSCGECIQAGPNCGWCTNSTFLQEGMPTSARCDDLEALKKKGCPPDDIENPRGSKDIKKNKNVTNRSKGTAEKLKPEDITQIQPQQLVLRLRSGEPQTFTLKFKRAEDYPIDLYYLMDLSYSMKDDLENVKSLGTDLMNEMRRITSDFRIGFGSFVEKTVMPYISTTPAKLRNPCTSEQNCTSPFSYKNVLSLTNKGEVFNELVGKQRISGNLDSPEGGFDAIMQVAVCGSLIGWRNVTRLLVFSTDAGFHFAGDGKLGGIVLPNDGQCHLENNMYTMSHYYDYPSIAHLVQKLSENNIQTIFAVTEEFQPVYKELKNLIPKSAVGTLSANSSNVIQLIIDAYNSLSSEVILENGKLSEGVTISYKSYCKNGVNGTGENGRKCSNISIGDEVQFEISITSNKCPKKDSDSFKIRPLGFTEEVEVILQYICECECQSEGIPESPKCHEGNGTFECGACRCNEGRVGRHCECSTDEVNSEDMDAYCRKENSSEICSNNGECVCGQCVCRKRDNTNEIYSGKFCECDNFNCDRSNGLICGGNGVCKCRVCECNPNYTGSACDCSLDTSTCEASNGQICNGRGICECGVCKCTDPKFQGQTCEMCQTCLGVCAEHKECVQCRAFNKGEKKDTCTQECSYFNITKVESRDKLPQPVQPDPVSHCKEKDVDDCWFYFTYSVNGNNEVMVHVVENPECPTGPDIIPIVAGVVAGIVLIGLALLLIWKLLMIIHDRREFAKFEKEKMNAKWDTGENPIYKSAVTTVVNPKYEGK
# Integrin beta-1 (Homo sapiens) + Integrin alpha-4 (Homo sapiens), sequence (P13612 whole entry, looked up): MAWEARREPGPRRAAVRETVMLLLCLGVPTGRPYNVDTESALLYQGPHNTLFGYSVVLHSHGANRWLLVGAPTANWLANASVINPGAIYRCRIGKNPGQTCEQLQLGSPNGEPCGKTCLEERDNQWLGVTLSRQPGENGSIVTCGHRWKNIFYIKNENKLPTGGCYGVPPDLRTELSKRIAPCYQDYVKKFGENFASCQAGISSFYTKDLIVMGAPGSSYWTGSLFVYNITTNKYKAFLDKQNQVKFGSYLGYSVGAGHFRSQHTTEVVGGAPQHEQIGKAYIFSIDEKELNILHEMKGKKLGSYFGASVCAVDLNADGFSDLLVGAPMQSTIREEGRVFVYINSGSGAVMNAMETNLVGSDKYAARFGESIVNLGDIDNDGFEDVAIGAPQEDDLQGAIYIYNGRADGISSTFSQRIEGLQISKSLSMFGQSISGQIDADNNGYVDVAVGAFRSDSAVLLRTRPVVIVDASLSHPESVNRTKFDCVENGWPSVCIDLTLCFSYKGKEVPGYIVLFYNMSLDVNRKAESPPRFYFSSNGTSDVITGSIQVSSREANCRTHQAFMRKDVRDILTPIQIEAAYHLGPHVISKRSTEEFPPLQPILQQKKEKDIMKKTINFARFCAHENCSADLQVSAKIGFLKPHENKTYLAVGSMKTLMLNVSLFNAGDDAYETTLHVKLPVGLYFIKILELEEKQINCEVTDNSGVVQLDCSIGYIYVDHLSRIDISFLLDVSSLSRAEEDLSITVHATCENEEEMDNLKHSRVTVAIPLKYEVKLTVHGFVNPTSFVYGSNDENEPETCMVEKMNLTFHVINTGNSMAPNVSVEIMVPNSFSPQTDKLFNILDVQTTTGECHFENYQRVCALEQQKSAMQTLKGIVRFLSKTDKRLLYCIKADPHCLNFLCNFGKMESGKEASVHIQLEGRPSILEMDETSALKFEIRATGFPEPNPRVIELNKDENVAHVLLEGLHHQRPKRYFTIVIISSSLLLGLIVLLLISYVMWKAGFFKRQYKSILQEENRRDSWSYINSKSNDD
# [8] = superoxide lowering in aged yeast cells, pilot screen, validation compound set (AID 2706;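 active = superoxide response below 65% of plate, a cut near 3 SD across the whole screen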;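 note: yeast exposed to compound for one week at 30 degrees C before staining; 100% = mean of all compound wells on the same plate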); settings: S. cerevisiae aging, superoxide DHE fluorescence; at 10 µM; stronger effect = lower value
# [9] = target: Beta-adrenergic receptor kinase 1 (Homo sapiens) (UniProt P25098); assay: GRK2 binders displacing RNA aptamer, biochemical, validation, human GRK2, bead flow cytometry (AID 488806;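 active = aptamer binding inhibition above 30%, about 3 SD of noise from non-fluorescent compounds; inactive = inhibition at or below 30%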); settings: bead-bound GRK2, FAM-aptamer displacement, at 10 µM, stronger effect = higher value
# Beta-adrenergic receptor kinase 1 (Homo sapiens), sequence (P25098 whole entry, looked up): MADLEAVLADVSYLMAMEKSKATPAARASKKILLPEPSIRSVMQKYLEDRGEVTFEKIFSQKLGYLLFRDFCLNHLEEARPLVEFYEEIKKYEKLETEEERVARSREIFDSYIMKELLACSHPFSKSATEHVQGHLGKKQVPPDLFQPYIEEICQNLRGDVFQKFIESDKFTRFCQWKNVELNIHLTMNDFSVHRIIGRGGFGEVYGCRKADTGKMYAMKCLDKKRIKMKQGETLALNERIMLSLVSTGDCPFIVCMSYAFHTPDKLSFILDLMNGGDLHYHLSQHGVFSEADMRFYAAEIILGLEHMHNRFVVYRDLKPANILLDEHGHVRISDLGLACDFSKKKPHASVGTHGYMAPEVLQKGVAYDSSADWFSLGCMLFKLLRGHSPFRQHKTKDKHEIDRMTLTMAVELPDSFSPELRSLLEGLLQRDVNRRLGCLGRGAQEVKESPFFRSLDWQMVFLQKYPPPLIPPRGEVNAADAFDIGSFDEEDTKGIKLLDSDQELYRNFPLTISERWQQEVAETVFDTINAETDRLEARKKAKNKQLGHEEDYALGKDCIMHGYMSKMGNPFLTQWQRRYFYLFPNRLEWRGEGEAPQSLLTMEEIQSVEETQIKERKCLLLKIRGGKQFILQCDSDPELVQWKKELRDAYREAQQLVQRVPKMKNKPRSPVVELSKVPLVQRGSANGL
# [10] = target: Beta-2 adrenergic receptor (Homo sapiens) (UniProt P07550); assay: beta2AR agonists driving receptor internalization, pilot screen, cell-based, FAP fluorogen, flow cytometry, validation set (AID 504459;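 active = percent response above 42, roughly 3 SD of non-fluorescent test compounds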;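 note: agonist-driven loss of surface beta2AR via internalization measured by FAP dye flow cytometry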); settings: Am2.2-beta2AR cells, FAP surface receptor flow cytometry; at 10 µM; stronger effect = higher value
# Beta-2 adrenergic receptor (Homo sapiens), sequence (P07550 whole entry, looked up): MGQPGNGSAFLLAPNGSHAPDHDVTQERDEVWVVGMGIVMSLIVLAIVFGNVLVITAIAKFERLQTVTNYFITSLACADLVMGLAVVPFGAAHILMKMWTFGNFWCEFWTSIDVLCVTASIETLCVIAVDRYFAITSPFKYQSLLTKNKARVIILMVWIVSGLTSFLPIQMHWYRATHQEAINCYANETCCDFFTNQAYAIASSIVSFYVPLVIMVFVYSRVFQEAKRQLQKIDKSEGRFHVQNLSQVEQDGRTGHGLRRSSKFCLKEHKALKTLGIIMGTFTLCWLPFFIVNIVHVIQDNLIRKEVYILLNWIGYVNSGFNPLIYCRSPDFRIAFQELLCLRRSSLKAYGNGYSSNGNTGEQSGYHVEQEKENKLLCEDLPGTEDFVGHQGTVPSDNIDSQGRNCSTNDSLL
# [11] = target: AP-2 complex subunit beta (Homo sapiens) (UniProt P63010); assay: inhibitors of arrestin peptide binding to AP2, pilot screen, biochemical, validation set, GST-AP2 beads, flow cytometry (AID 504541;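 active = inhibition above 54%, about 3 SD of non-fluorescent compounds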;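 note: AP2 carries R879A mutation and is captured from E. coli lysate; bead-bound FITC arrestin peptide fluorescence measuring arrestin peptide binding to AP2; 0% = DMSO wells and 100% = excess unlabeled arrestin peptide control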); settings: FITC arrestin peptide, at 10 µM, stronger effect = higher value, AP2 beta2 appendage fragment, R879A mutant
# AP-2 complex subunit beta (Homo sapiens), sequence (P63010 whole entry, looked up, the tested form may be a part, one chain of several): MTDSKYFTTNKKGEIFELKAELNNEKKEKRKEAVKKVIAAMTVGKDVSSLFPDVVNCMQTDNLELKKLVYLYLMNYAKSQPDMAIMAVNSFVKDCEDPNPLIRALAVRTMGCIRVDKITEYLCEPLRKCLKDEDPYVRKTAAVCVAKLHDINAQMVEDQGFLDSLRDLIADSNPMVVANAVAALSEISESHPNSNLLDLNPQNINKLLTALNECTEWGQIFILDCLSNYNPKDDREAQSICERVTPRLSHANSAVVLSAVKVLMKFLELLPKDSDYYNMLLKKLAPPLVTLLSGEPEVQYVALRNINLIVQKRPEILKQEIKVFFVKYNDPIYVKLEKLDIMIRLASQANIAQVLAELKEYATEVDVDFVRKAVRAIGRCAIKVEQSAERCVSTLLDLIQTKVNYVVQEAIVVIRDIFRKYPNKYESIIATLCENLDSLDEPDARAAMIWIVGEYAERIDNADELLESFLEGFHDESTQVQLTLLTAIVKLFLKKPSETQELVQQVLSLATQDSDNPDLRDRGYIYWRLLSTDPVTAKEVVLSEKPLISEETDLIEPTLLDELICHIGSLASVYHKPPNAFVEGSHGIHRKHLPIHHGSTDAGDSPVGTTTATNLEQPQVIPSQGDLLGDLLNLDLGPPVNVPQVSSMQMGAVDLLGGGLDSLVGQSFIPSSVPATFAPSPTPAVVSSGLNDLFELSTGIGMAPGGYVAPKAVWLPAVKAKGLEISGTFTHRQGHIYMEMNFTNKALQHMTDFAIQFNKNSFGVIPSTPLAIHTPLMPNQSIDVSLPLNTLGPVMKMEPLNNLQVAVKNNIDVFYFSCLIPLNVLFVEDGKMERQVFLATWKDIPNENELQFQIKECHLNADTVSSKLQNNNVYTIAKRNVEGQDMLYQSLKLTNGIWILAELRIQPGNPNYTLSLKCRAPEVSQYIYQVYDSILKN
# [12] = yeast V-ATPase proton transport modulators, S. cerevisiae, pHLuorin, HTS validation (AID 504600; in the data active = response above about 15%;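 note: plate controls were DMSO for no effect and reference compound for full effect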); settings: S. cerevisiae pHLuorin cytosolic pH, at 10 µM, stronger effect = higher value
# [13] = tested on: anti-desmoglein-3 scFv antibody binding to human DSG3; assay: inhibitors of anti-DSG3 scFv binding to DSG3, pilot screen, biochemical, validation compound set, bead-based, flow cytometry (AID 588368;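 active = binding below the plate cutoff, the plate median minus 3 SD, with a reading above zero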;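 note: signal is the median channel fluorescence of bead-bound GFP antibody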); settings: Protein G beads, DSG3-Fc, scFv-GFP binding, at 10 µM, stronger effect = lower value
# [14] = inhibitors of fungal efflux pumps CDR1, CDR2, MDR1, pilot screen, validation compound set, multiplex, phenotypic (AID 588506;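 active = efflux inhibition above 0.42, the validation set average plus 4 SD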;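 note: Nile Red retained in cells so higher fluorescence means more efflux inhibition; 0 = negative control wells and 1 = enniatin B 25 µM full block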); settings: S. cerevisiae pump-expressing triplex, Nile Red efflux flow cytometry; at 10 µM; stronger effect = higher value; the pumps come from Candida albicans
# [15] = target: ATP-binding cassette sub-family B member 6 (Homo sapiens) (UniProt Q9NP58); assay: ABCB6 transporter inhibitors, pilot screen, K562-ABCB6 cells, flow cytometry, validation set (AID 588550); settings: K562-ABCB6 porphyrin accumulation, 1 h, at 10 µM, stronger effect = higher value;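 note: 0% = DMSO wells and 100% = benzethonium chloride 70 µM positive control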
# ATP-binding cassette sub-family B member 6 (Homo sapiens), sequence (Q9NP58 whole entry, looked up): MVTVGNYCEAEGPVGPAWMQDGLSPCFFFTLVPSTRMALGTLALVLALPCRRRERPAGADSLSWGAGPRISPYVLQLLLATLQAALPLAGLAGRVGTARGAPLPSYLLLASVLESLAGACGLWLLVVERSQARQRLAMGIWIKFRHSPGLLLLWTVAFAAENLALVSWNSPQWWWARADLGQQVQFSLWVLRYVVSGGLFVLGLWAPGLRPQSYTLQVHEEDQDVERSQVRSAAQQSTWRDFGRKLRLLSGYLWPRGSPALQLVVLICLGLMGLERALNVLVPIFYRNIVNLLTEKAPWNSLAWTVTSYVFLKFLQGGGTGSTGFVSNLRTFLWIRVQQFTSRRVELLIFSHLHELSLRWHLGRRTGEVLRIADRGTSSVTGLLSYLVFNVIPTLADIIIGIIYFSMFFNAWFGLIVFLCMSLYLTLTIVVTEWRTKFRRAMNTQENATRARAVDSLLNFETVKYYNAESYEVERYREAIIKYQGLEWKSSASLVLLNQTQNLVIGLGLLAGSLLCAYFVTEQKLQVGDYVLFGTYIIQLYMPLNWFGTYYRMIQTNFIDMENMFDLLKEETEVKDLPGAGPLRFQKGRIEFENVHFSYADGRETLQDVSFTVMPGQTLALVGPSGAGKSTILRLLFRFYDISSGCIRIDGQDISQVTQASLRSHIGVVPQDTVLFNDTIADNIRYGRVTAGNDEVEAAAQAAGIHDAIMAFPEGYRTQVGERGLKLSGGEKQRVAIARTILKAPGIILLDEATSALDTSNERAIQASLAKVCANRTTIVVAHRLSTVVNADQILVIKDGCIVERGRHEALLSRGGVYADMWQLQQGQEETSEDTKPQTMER
# [16] = promoters of myeloid differentiation in arrested cells, primary screen, cell-based, GFP/MAC1 double positive, flow cytometry, validation set (AID 588685;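 active = differentiation response of at least 50%, scaled between solvent and reference control, from cells with both markers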;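 note: compound exposure lasts four days before antibody staining and flow analysis; 0% = DMSO wells and 100% = 5 µM fulvestrant positive control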); settings: ER-HoxA9 marrow cells, stronger effect = higher value, normalized: vehicle 0, fulvestrant 100
Compound,percent of DMSO control GFP [1],GFP response vs DMSO [2],percent response of DMSO control [3],GFP response vs DMSO [4],"GFP response, % of DMSO [5]",double positive events [6] [%],vesicle binding response [6],inhibition [7],superoxide response (% of plate) [8],aptamer binding inhibition [9],response [10],inhibition [11],response [12],binding (% of control) [13],efflux inhibition (fraction of control) [14],inhibition [15],differentiation response [16]
CC(=O)CCCCn1c(=O)c2c(ncn2C)n(C)c1=O,103% (inactive),96.2% (inactive),106% (inactive),82.2% (inactive),97.5% (inactive),57.8,162% (inactive),12% (inactive),102% (inactive),2% (inactive),-1.49% (inactive),4.72% (inactive),0.63% (inactive),95.5% (inactive),0.49 (active),-3% (inactive),20.8% (inactive)
O=C(COc1ccc(F)cc1)OCCN1CCOCC1,102% (inactive),95.1% (inactive),112% (inactive),93.3% (inactive),102% (inactive),62.8,246% (inactive),-2.53% (inactive),89.6% (inactive),0% (inactive),-7.72% (inactive),-0.56% (inactive),21.8% (active),96.4% (inactive),-0.1 (inactive),-1% (inactive),-6.6% (inactive)
Cc1ccc(C(=O)NCCNC(=O)c2ccccc2)cc1,92.8% (inactive),96.6% (inactive),88% (inactive),98.3% (inactive),103% (inactive),69.2,179% (inactive),13.4% (inactive),102% (inactive),0% (inactive),-20.1% (inactive),-2.62% (inactive),-1.2% (inactive),103% (inactive),-0.04 (inactive),4% (inactive),-18.8% (inactive)
COc1ccccc1CCn1cnc2c3cc(C)ccc3n(C)c2c1=O,100% (inactive),106% (inactive),105% (inactive),108% (inactive),98.8% (inactive),56.6,138% (inactive),-27.9% (inactive),94.8% (inactive),-1% (inactive),-8.23% (inactive),9.65% (inactive),-3.34% (inactive),101% (inactive),-0.31 (inactive),-9% (inactive),-14.8% (inactive)
CC1(C)CC(=O)c2cn3c(nc2C1)nc1ccccc13,102% (inactive),97.7% (inactive),104% (inactive),99.1% (inactive),102% (inactive),55.9,104% (inactive),9.63% (inactive),107% (inactive),-1% (inactive),-25.5% (inactive),17% (inactive),3.76% (inactive),103% (inactive),-0.12 (inactive),-6% (inactive),-6.03% (inactive)
CCc1cc(/C(Cc2ccccn2)=N\O)c(O)cc1O,99.1% (inactive),102% (inactive),107% (inactive),83.7% (inactive),91.4% (inactive),52.1,51.2% (active),-14.1% (inactive),104% (inactive),3% (inactive),10.8% (inactive),15.4% (inactive),2.25% (inactive),101% (inactive),-0.17 (inactive),1% (inactive),-5.6% (inactive)
CC(C)OC(=O)CC12CN3CN(C1)CC(CC(=O)OC(C)C)(C3)C2=O,99.5% (inactive),115% (inactive),90.1% (inactive),119% (inactive),105% (inactive),60.5,179% (inactive),-0.43% (inactive),92.3% (inactive),1% (inactive),-2.44% (inactive),11.2% (inactive),-2% (inactive),103% (inactive),0.12 (inactive),11% (inactive),39.2% (inactive)
COc1ccccc1N1CCN(CC(O)COc2cccc3ccccc23)CC1 (configuration not stated),102% (inactive),105% (inactive),98.3% (inactive),109% (inactive),118% (inactive),64.3,192% (inactive),8.25% (inactive),97.5% (inactive),6% (inactive),-24.7% (inactive),-5.11% (inactive),5.97% (inactive),107% (inactive),-0.09 (inactive),-4% (inactive),4.86% (inactive)
NS(=O)(=O)c1cc2c(cc1Cl)NC(C1C[C@H]3C=C[C@@H]1C3)NS2(=O)=O (some centres not stated),104% (inactive),106% (inactive),105% (inactive),105% (inactive),106% (inactive),61.8,153% (inactive),-19.9% (inactive),98.5% (inactive),2% (inactive),-2.86% (inactive),11.5% (inactive),-7.8% (inactive),97.3% (inactive),0.03 (inactive),10% (inactive),-17.7% (inactive)
COc1cc2cc(C)nc(Cc3cccc4ccccc34)c2cc1OC,102% (inactive),105% (inactive),98.2% (inactive),82.3% (inactive),97.7% (inactive),59.9,204% (inactive),1.12% (inactive),95.6% (inactive),3% (inactive),9.84% (inactive),8.39% (inactive),-0.08% (inactive),101% (inactive),0.04 (inactive),-9% (inactive),4.21% (inactive)
O=C(O)c1ccc(N2C(=O)/C(=C\c3ccccc3)N=C2c2ccccc2)cc1,103% (inactive),106% (inactive),99.7% (inactive),110% (inactive),98% (inactive),58.6,120% (inactive),-5.11% (inactive),111% (inactive),2% (inactive),-17.4% (inactive),-10.8% (inactive),-0.35% (inactive),98.1% (inactive),-0.2 (inactive),-15% (inactive),-0.18% (inactive)
